Only some compounds are listed: those with a hit (about 8% of all), similar ones and a draw of the others.
KB-3-1 cytotox: kills parental KB-3-1 adenocarcinoma cells; KB-3-1 viability, CellTiter-Glo ATP luminescence, 72 h; Potency, µM (top dose mostly 46.1 µM), actives largely listed as cytotoxic; 1.4% of 400,000 active; AID 1347075; further: on the % scale 0 is the no-effect control and ±100 the full control effect; nearly all actives have a fitted effect of over 60% in size
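Screening of KB-3-1 cells (DMEM, 10% FBS, phenol-red free) ran from lowest to highest compound concentration; after 72 h at 37 °C viability was read luminescently and curves fitted.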
MCF10A rereplic: induces DNA re-replication in MCF 10a normal breast cells | MCF 10A DNA re-replication, Hoechst nuclear intensity, 48 h | Potency, µM (series often up to 46.1 µM), for the others: at the top dose activity, positive = re-replication, most hits filed as activators | 2.9% of 350,000 active | AID 624296; further: % of control where 0% means no effect; nearly all actives have a fitted effect of over 50% in size
SW480 rerep: DNA re-replication induction in SW480 cells; SW480 DNA re-replication, Hoechst DNA content imaging, 48 h; Potency, µM (titrated, usually from 46.1 µM), for inactives: top-dose re-replication activation, usual class: activators; 1.8% of 340,000 active; AID 624297; further: % of control where 0% means no effect; nearly all actives have a fitted effect of over 55% in size
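Treated cells incubate 48 hr (37 C, 5% CO2), are stained 40 min with Hoechst, and nuclear fluorescence is enumerated; a rise in nuclei with high DNA signal marks re-replication.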
KB-V1 cytotox: kills drug-selected multidrug resistant KB-V1 cells; KB-V1 MDR cells viability, CellTiter-Glo, 72 h; 3.4% of 400,000 active; AID 1347076; Potency, µM (series often up to 46.1 µM), most hits filed as cytotoxic; further: on the % scale 0 is the no-effect control and ±100 the full control effect; nearly all actives have a fitted effect of over 60% in size
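Readout: CellTiter-Glo luminescence, 10 min after addition. Cells: KB-V1 MDR subline, 72 h at 37 degrees C with compound. Analysis: corrected, normalized data fitted to concentration-effect curves.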
HT1080-NT tox: kills 2HG-producing HT-1080-NT fibrosarcoma cells; HT-1080-NT fibrosarcoma viability, CellTiter-Glo ATP luminescence, 48 h; Potency, µM (series often up to 46.1 µM), for the others: top-dose activity, negative = less viability, usual class: cytotoxic; 1.6% of 360,000 active;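 further: NT is the 2HG producing partner of a matched IDH1 knockdown line; 0% = DMSO-treated cells and -100% = media-only wells without cells; nearly all actives have a fitted effect of over 55% in size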
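HT-1080-NT fibrosarcoma cells (2HG-overproducing), 750 cells/well in RPMI with 5% FBS, dosed after 2 h and incubated 48 h at 37C. CellTiter-Glo luminescence normalized to DMSO and no-cell wells; concentration-response curves fitted and classed.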
HT1080 IDH1KD tx: kills HT-1080 cells with IDH1 knockdown; HT-1080 IDH1 knockdown viability, ATP luminescence, 48 h; Potency, µM (top dose mostly 46.1 µM), without a hit: at the highest dose activity, negative = toxicity, actives largely listed as cytotoxic; 2% of 360,000 active; AID 686971;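 further: 0% = DMSO wells and -100% = cell-free medium wells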
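HT-1080-IDH1KD cells (IDH1 knocked down), 750/well in RPMI with 5% FBS, treated with compound 48 h at 37 degrees C. Viability by CellTiter-Glo luminescence, normalised to DMSO and no-cell wells; concentration-response curves classed.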
* hit, by the source's call; i = inactive; ? = inconclusive; / = no result given; ! = not active in a repeat; [ ] = dose if it differs, or a comment. The call rests on the fitted dose curve; in most records, active means well fitted curve in the direction sought with a large enough effect; inconclusive means small, poorly fitted or top-dose-only effect, or another doubt; inactive means no such curve, though single readings can be large; an effect the other way counts as inactive or inconclusive. Potency means the concentration at half of the fitted maximal effect.

SMILES	KB-3-1 cytotox	MCF10A rereplic	SW480 rerep	KB-V1 cytotox	HT1080-NT tox	HT1080 IDH1KD tx
Cc1cc(OCC(=O)Nc2ccccc2F)nc(C(C)C)n1	i	-2%	-4%	i	6%	0%
COc1ccc(N(CC(=O)NCCSCc2ccccc2C)S(=O)(=O)c2ccccc2)cc1	?	?	13%	15µM*	?	?
Cc1cc(C)cc(OCC(=O)N(Cc2cccs2)C2CCS(=O)(=O)C2)c1 (stereo not drawn)	i	1%	0%	8.2µM*	-3%	-2%
COc1ccc2c(c1)OC[C@H]1[C@H]2N2C(=O)c3cc(Cl)ccc3NC(=O)[C@@]2(C)[C@H]1c1ccccc1	i	-5%	?	i	-1%	-4%
CCCCCCSc1nnc(-c2cnn(-c3ccccc3)c2-n2cccc2)n1C	i	?	0%	i	18µM*	?
O=C(Nc1ccc(N2CCN(C(=O)c3cccs3)CC2)cc1)c1cccc(F)c1	18µM*	?	?	?	-29%	?
COc1cc(-c2nnc(SCC(=O)N3CCCc4ccccc43)o2)cc(OC)c1OC	i	/	/	2.6µM*	/	/
CCc1ccc(C2=NNC(=Nc3cccc(S(=O)(=O)N(C)C)c3)SC2)cc1	?	?	21µM*	?	21µM*	?
COC(=O)c1ccccc1NC(=O)C1CCCN(c2nnc(C)c3c(C)n(-c4ccccc4)nc23)C1 (stereo not drawn)	i	/	/	?	/	/
COc1ccc(S(=O)(=O)NCc2ccncc2)cc1NC(=O)c1ccc(Cl)cc1	i	1%	-344%	i	-20%	-4%
Cc1ccc([N+](=O)[O-])cc1S(=O)(=O)Nc1cccc(S(=O)(=O)Nc2ccccc2C(=O)O)c1	/	11%	-1%	/	5%	2%
C(=NN1CCCCCC1)c1ccc2ccccc2n1	?	13%	-1%	i	6.5µM*	?
O=C(Nc1nc2ccccc2s1)c1cc(-c2ccccc2)nn1-c1ccccc1	?	?	14%	21µM*	-29%	?
O=C(CCn1cccn1)Nc1ccc(Br)cc1F	i	/	/	i	/	/
Cc1cc(C)c(C(=O)/C=C/c2cccs2)c(=O)[nH]1	i	?	-41%	?	-1%	-9%
COCCNCCOc1ccc(C)cc1[N+](=O)[O-]	i	-3%	-4%	i	4%	15%
Cc1ccccc1OCc1nc2ccccc2c(=O)n1/N=C/c1cn[nH]c1-c1ccc(Br)cc1	?	?	?	7.3µM*	-3%	-3%
Cc1ccccc1C1N=C2Oc3ccccc3C=C2C(=O)N1 (stereo not drawn)	7.3µM*	/	/	4.1µM*	-17%	-6%
CCc1ccc2occ(CC(=O)Nc3c(C(=O)c4ccccc4)oc4ccccc34)c2c1	i	/	/	i	/	/
O=C(Nc1cccc(S(=O)(=O)NC2=NCCCCC2)c1)c1cc(-c2ccccc2Cl)nc2ccccc12	i	?	-4%	i	8%	-15%
CN(C)S(=O)(=O)c1ccc2c(c1)C(=O)c1cc(S(=O)(=O)N(C)C)ccc1CC2	i	21%	-2%	i	/	/
COc1ccccc1Nc1nc(C)nc2c1oc1ccccc12	i	18µM*	12%	?	?	-28%
COc1ccc(OC)c(CCNC(=O)CN2C(=O)COc3ccc(S(=O)(=O)N4CCC(C)CC4)cc32)c1	i	/	/	?	/	/
COc1ccc2c(c1)OC[C@H]1[C@H]2N2C(=O)c3cc(OC)ccc3NC(=O)[C@@]2(C)[C@H]1c1ccccc1	i	16µM*	?	?	?	?
ON=C1c2cc(OCCN3CCCCC3)ccc2-c2ccc(OCCN3CCCCC3)cc21	?	1%	1%[9.22 µM]	?	21µM*	23µM*
SMILES	KB-3-1 cytotox	MCF10A rereplic	SW480 rerep	KB-V1 cytotox	HT1080-NT tox	HT1080 IDH1KD tx
CCCCn1c(=N)n(CC(O)c2ccccc2)c2ccccc21 (stereo not drawn)	?	11%	3%	?	-19%	-11%
CCc1ccc(CNCc2c(C(=O)O)n(Cc3ccc(C)cc3)c3cc(C)ccc23)cc1	18µM*	/	/	i	/	/
CC1CCN(c2nc3c(c(=O)n(C)c(=O)n3C)n2CCSc2nc3ccccc3s2)CC1	?	?	12%	15µM*	-7%	-10%
COC(=O)[C@@]1(Cc2ccc(OC)cc2)[C@H]2c3cc(C(=O)N(C)C)n(C[C@H](O)CO)c3C[C@H]2CN1C(=O)c1ccccc1	i	0%	2%	i	20%	12%
C=CCn1c(=S)[nH]c2sc3c(c2c1=O)CCC3	i	13%	-5%	i	7.1µM*	?
O=C(c1ccccc1)c1ccc(OCC(O)CN2CCOCC2)cc1 (stereo not drawn)	i	-1%	0%	i	-5%	-2%
NC(CCC(=O)N[C@@H](CS)C(=O)NCC(=O)O)C(=O)O (stereo partly drawn)	/	-1%	18%	/	/	/
Cc1cc(C(=O)CSc2nnc(-c3cccs3)n2Cc2ccccc2)c(C)n1C	i	-6%	-5%[9.22 µM]	i	-5%	-5%
COc1cc(-c2cc(NC=O)c3ncc(-c4ccc(F)cc4)n3c2)cc(OC)c1OC	i	/	/	?	?	?
COCCCn1c(=N)c(S(=O)(=O)c2ccccc2)cc2c(=O)n3cccc(C)c3nc21	i	/	/	?	/	/
CCCc1nc2sc(C(=O)OCC)c(N)c2c2c1COC(C)(C)C2	i	3.3µM*	23%	i	-6%	-18%
O=C(C[C@H]1C[C@H](C(=O)N2CCOCC2)[C@@]2(CCC3CCCC3)c3[nH]c4cc(-c5ccco5)ccc4c3CCN2C1=O)NCC12CC3CC(CC(C3)C1)C2	?	-3%	6%	i	-1%	-19%
N#C/C(=C\c1ccc(-c2ccc(C(=O)O)cc2)o1)C(=O)Nc1ccccc1C(=O)O	i	/	/	?	/	/
CCn1cc([N+](=O)[O-])c(C(=O)N2N=C(c3ccc4ccccc4c3)CC2c2ccccc2O)n1 (stereo not drawn)	?	?	23%	i	23µM*	21µM*
COc1ccccc1N(C)S(=O)(=O)c1ccc(C(=O)OCC(=O)N2CCC2)cc1	?	8%	107%	?	?	16µM*
Nc1nonc1-n1nnc(C(=O)N/N=C/c2ccc(Cl)cc2Cl)c1CN1CCOCC1	i	0%	-20%	i	21%	9%
COc1ccccc1CNC(=O)c1ccc2nc3[nH]c4ccccc4c3nc2c1	?	18µM*	?	i	?	?
CC1CN(C(=O)c2ccccc2Oc2ccccc2)CC(C)O1 (stereo not drawn)	21µM*	16%	9%	i	-4%	1%
COc1ccc(-c2ccc(CCC(=O)O)n2-c2ccccc2C(F)(F)F)cc1	18µM*	/	/	i	/	/
CCc1cccc2c(C(=O)C(NC(C)CC)c3ccccc3)c[nH]c12 (stereo not drawn)	i	15%	1%	i	21µM*	?
COC(=O)[C@@H]1[C@@H](C#N)C2(c3ccccc3-c3ccccc32)N(c2ccc(Cl)cc2)N1C#N	?	5.2µM*	?	?	23µM*	23µM*
